From PubChem BioAssay (NCATS)
Calls of active or inactive are those of the source. Calls come from the whole dose curve.

molecular target: Catechol O-methyltransferase (Homo sapiens) (UniProt P21964); assay: Confirmatory Screen for Target Class Profiling of Small Molecule Inhibitors of Methyltransferases (AID 1745852); details: MTase-Glo luminescence, SAH detection, recombinant enzyme; measured here: COMT max response; stronger effect = lower value; for activity change, negative = inhibition: % is set by controls: 0 for no effect and ±100 for the full control effect
Sequence (P21964 whole entry, looked up): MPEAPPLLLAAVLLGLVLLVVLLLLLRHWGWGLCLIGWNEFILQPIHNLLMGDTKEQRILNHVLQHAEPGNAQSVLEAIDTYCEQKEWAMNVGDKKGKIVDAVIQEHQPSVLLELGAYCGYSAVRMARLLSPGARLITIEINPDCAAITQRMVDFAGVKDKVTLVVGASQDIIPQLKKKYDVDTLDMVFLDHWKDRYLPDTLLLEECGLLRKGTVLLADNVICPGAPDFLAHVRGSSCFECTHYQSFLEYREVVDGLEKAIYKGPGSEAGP

| Structure (SMILES) | activity [%] |
| --- | --- |
| CCOC(=O)[C@@H](N)Cc1ccc(-c2cc(O[C@H](c3ccc(Cl)cc3-n3ccc(C)n3)C(F)(F)F)nc(N)n2)cc1 | -0.461 |
| c1cc(N[C@@H]2CCNC2)nc(-c2cnc3ccc(-c4cn[nH]c4)cn23)c1 | -4.23 |
| CCN(CC)Cc1ccc2cc(COC(=O)Nc3ccc(C(=O)NO)cc3)ccc2c1 | 0 |

molecular target: Guanidinoacetate N-methyltransferase (Homo sapiens) (UniProt Q14353); assay: as above; details: MTase-Glo luminescence, SAH detection, recombinant enzyme; activity change, negative = inhibition: at 57.3 µM (top of the series); series mostly up to 57.3 µM

| Structure (SMILES) | activity change, negative = inhibition [%] | Potency |
| --- | --- | --- |
| CCOC(=O)[C@@H](N)Cc1ccc(-c2cc(O[C@H](c3ccc(Cl)cc3-n3ccc(C)n3)C(F)(F)F)nc(N)n2)cc1 | 0 | – |
| c1cc(N[C@@H]2CCNC2)nc(-c2cnc3ccc(-c4cn[nH]c4)cn23)c1 | – | inactive |
| CCN(CC)Cc1ccc2cc(COC(=O)Nc3ccc(C(=O)NO)cc3)ccc2c1 | -6.61 | – |

molecular target: Nicotinamide N-methyltransferase (Homo sapiens) (UniProt P40261); assay: as above; details: MTase-Glo luminescence, SAH detection, recombinant enzyme; measured here: NNMT max response; stronger effect = lower value
Sequence (P40261 whole entry, looked up): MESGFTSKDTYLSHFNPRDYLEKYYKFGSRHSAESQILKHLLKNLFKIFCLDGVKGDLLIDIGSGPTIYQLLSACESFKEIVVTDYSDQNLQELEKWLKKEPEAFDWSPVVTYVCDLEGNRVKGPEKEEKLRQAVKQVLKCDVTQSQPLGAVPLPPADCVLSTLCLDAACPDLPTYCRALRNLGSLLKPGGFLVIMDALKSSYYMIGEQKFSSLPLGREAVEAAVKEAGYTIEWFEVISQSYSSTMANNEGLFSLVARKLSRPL

| Structure (SMILES) | activity [%] |
| --- | --- |
| CCOC(=O)[C@@H](N)Cc1ccc(-c2cc(O[C@H](c3ccc(Cl)cc3-n3ccc(C)n3)C(F)(F)F)nc(N)n2)cc1 | -31.8 |
| c1cc(N[C@@H]2CCNC2)nc(-c2cnc3ccc(-c4cn[nH]c4)cn23)c1 | -7.42 |
| CCN(CC)Cc1ccc2cc(COC(=O)Nc3ccc(C(=O)NO)cc3)ccc2c1 | -7.87 |
